Mdm2-MdmX inh = inhibitors of human Mdm2-MdmX association, primary screen, cell-based, luminescence, split luciferase, SaOS-2, uHTS; inhibition, % at 8 µM; SaOS-2 split-luciferase Mdm2/MdmX complementation; Protein Mdm4 (Homo sapiens) + E3 ubiquitin-protein ligase Mdm2 (Homo sapiens), …; 330,000 compounds, 3% hits;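 active = inhibition of at least 50% at 8 µM in the primary screen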
Target sequence (O15151 whole entry, looked up): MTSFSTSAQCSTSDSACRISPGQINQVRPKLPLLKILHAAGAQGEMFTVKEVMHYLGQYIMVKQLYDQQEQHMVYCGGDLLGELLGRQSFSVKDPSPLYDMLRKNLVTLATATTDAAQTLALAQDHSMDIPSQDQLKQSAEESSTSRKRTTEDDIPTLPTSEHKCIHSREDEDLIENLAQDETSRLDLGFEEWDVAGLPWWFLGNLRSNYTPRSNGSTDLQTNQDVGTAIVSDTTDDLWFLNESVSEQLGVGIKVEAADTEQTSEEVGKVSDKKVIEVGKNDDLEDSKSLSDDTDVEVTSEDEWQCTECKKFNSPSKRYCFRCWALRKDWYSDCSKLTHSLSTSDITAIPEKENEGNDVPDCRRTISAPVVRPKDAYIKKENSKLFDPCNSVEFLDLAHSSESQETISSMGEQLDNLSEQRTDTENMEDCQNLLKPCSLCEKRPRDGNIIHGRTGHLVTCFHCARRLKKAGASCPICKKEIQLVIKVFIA
Target sequence (Q00987 whole entry, looked up): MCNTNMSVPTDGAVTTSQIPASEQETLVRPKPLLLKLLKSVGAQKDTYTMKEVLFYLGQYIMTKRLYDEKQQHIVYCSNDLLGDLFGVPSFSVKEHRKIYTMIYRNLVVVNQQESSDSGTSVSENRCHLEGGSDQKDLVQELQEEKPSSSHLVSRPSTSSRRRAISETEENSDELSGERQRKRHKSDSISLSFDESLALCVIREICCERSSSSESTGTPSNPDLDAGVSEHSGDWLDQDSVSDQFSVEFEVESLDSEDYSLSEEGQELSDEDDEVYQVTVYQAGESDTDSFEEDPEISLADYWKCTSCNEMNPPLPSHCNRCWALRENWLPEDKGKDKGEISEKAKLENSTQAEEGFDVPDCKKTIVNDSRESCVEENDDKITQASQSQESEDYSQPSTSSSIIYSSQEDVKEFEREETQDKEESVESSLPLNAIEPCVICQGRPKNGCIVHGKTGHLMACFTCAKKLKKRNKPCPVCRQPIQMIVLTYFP
Beta cell apopt = inhibitors of cytokine-induced beta cell apoptosis, primary screen, luminescence; INS-1E cytokine-induced death, ATP luminescence, 48 h; percent of positive-control rescue, neutral wells zero; protection from apoptosis, % (concentration not given with the values); 300,000 compounds, 0.8% hits;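 active = Every replicate reaches about 75%, or at least half do and their mean reaches it too, limit read from the data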;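 note: 0% = cytokine-treated negative control wells and 100% = positive control rescue; higher means more ATP so stronger rescue from cytokine killing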
Shn3 3UTR inh = reduction of Shn3 3'UTR firefly luciferase signal, primary screen, Schnurri-3 inhibitor project, cell-based, Clone20 osteoblasts, set 2. Clone20 osteoblast Shn3 3'UTR firefly luciferase, 24 h. inhibition, % at 12.5 µM. 360,000 compounds, 0.52% hits. AID 588674, 2011;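 active = mean inhibition of at least 75% with every replicate also reaching 75%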;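 note: 0% = median of neutral control wells and 100% = pilot-screen positive control compound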
Gli-Sufu antag = Gli-Sufu pathway antagonists, primary screen, luciferase luminescence, Sufu-KO-LIGHT cells, uHTS | 340,000 compounds, 0.74% hits | inhibition, % at 5 µM | Sufu-KO-LIGHT fibroblasts, Gli luciferase reporter luminescence;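 active = inhibition above about 55%, limit read from the data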;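 note: 0% = DMSO-treated cells and 100% = wells with medium but no cells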
PAX8 inh HTS = inhibitors of PAX8-driven TPO luciferase reporter, primary screen, RMG-I cells, single concentration | SteadyGlo, 24 h | inhibition, % at 12.6 µM | 360,000 compounds, 1.2% hits | AID 652154, 2013;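 active = mean replicate inhibition at least 60% with every replicate also reaching 60%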;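 note: luciferase light reporting Pax8 driven TPO promoter activity; plate controls were median of neutral control wells for no effect and mitoxantrone controls for full effect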
CSC inhib = cancer stem cell viability inhibitors, primary screen, luminescence. 300,000 compounds, 1.1% hits. cancer stem cell-like cells viability. inhibition, % at 7.5 µM; in the data active = inhibition above about 75%; tested in HMLE shEcad cells
Active calls of the source: *; x = not tested or not shown; ! = a repeat was not active. Most compounds without a hit are left out; they make up all but 4% or so of the library.

SMILES	Mdm2-MdmX inh	Beta cell apopt	Shn3 3UTR inh	Gli-Sufu antag	PAX8 inh HTS	CSC inhib
O=C(C1=C[C@H](c2ccc(C(F)(F)F)cc2)C[C@H](OCc2ccc(CO)cc2)O1)N1CCN(Cc2ccc3c(c2)OCO3)CC1	45.2	14.3	30.4	14.2	46.0	80.2*
CC(=O)Oc1cccc(N2C(=O)c3ccccc3C2=O)c1	1.9	-0.1	-16.4	4.9	77.7*	-2.0
Cc1ccc(N=Nc2ccc(O)cc2)c(Br)c1	-281.9	8.3	-95.1	-158.5	-196.9	86.8*
COCCNC(=O)C[C@H]1C[C@@H]2c3cc(NC(=O)C4CCOCC4)ccc3O[C@@H]2[C@@H](CO)O1	x	x	x	x	-3.2	x
O=C(Nc1ccc2c(c1)OCO2)N[C@@H]1CC[C@H](CCNC(=O)C2CCCC2)O[C@H]1CO	x	x	x	x	11.7	x
COc1ccc(S(=O)(=O)N2CCSC2)cc1C	-0.5	-4.9	8.9	-5.9	8.0	-0.2
O=C(C[C@H]1CC[C@@H]2[C@H](COC[C@H](O)CN2S(=O)(=O)c2ccccc2)O1)Nc1ccc(-c2ccccc2)cc1	x	x	x	x	62.9*	x
C[C@@H]1CCCCO[C@H](CN(C)S(=O)(=O)c2ccc(Cl)cc2)[C@H](C)CN([C@@H](C)CO)C(=O)c2cc(NC(=O)NC3CCCCC3)ccc2O1	x	x	x	x	63.0*	x
COc1ccc(C(=O)Nc2nc3ccc4nc(C)sc4c3s2)cc1	16.9	1.3	-19.9	-6.7	0.0	-7.7
CCC(C(=O)O/N=C(\N)c1ccccc1)c1ccccc1 (stereo not given)	34.8	x	-11.9	-7.8	x	-5.3
Cc1ccc(S(=O)(=O)Nc2ccc3c(c2)C(=O)N([C@H](C)CO)C[C@H](C)[C@H](CN(C)Cc2ccc(C(F)(F)F)cc2)OCCCC[C@H](C)O3)cc1	x	x	x	x	115.1*	x
CN(C)CCN(Cc1ccco1)C(=O)c1cc2c(Cl)nc3ccccc3c2s1	20.7	-6.9	-2.0	39.6	-2.4	-12.4
Cc1cccc(N2C(=O)c3cccc4c(N5CCCCC5)c([N+](=O)[O-])cc(c34)C2=O)c1C	18.4	x	2.4	17.4	-8.5	13.2
Cn1c(SCC(=O)NCCc2ccccc2)ncc(C(=O)Nc2ccccc2)c1=O	5.0	x	-35.7	7.6	5.4	-8.7
O=C(/C=C1\NC2(CCCC2)Cc2ccccc21)C(=O)N/N=C/c1ccccc1O	45.1	x	91.4*	22.9	29.2	x
Cc1ccccc1S(=O)(=O)N1C[C@H](O)COC[C@@H]2O[C@H](CC(=O)N3CCC(Cc4ccccc4)CC3)CC[C@H]21	x	x	x	x	2.5	x
COc1ccc2c3c([nH]c2c1)[C@@H](CO)N(Cc1ccccc1F)CC31CCN(C(=O)C2CCCC2)CC1	x	x	x	x	2.5	x
CN(C)Cc1cn(CC[C@H]2CC[C@H](NS(=O)(=O)c3ccc(-c4ccccc4)cc3)[C@@H](CO)O2)nn1	x	x	x	x	-3.4	x
C[C@@H]1CCCCO[C@@H](CN(C)S(=O)(=O)c2ccc(Cl)cc2)[C@H](C)CN([C@H](C)CO)C(=O)c2cc(NC(=O)Cc3ccccc3)ccc2O1	x	x	x	x	61.8*	x
CCN(CC)CCC(c1ccc(N(C)C)cc1)c1c(OC)cc(OC)c2ccc(=O)oc12 (stereo not given)	-7.6	2.7	15.1	1.3	-2.1	9.1
CCCN(C)C[C@H]1Oc2ncc(C#CCC(C)C)cc2C(=O)N([C@H](C)CO)C[C@@H]1C	x	x	x	x	-2.9	x
C[C@@H]1CCCCO[C@H](CN(C)Cc2ccc(C(F)(F)F)cc2)[C@@H](C)CN([C@@H](C)CO)C(=O)c2cc(NC(=O)Nc3ccc(F)cc3)ccc2O1	x	x	x	x	91.6*	x
COc1ccc(S(=O)(=O)Nc2ccc3c(c2)C(=O)N([C@@H](C)CO)C[C@H](C)[C@@H](CN(C)C(=O)Nc2ccc(C(F)(F)F)cc2)OCCCC[C@H](C)O3)cc1	x	x	x	x	64.5*	x
Cc1cc[n+](CC(=O)c2ccc(NC(=O)c3ccccc3)cc2)c2ccccc12	36.6	29.8	5.0	-1.9	79.6*	15.4
CC(C)NC(=O)N1[C@@H](CO)[C@H](c2ccccc2)[C@@H]1CNC(=O)CN(C)C	x	x	x	x	-2.1	x
SMILES	Mdm2-MdmX inh	Beta cell apopt	Shn3 3UTR inh	Gli-Sufu antag	PAX8 inh HTS	CSC inhib
Oc1cccc(/C=C/c2ccc3cccc(O)c3n2)c1	-90.6	15.9	-0.7	10.9	-43.7	87.4*
CCN1[C@@H]2c3ccc(/C=C/c4ccccc4)c(=O)n3C[C@H]1[C@H](CO)[C@H]2C(=O)NC1Cc2ccccc2C1	x	x	x	x	9.9	x
Cc1ccc(-n2ncc3c2CC(C)(C)CC3NC(=O)c2ccc[n+]([O-])c2)cc1 (stereo not given)	-14.2	-9.9	-3.5	11.4	7.2	-8.7
CC1(C(=O)O)CCCN1C(=O)c1ccccc1OC(F)(F)F (stereo not given)	x	x	0.9	x	72.7*	x
COc1ccc(CN2C(=O)C(C)Nc3ncnc(N4CCOCC4)c32)cc1 (stereo not given)	2.6	8.0	16.0	-16.2	69.2*	x
CCCN(C)C[C@H]1OCCCC[C@H](C)Oc2ccc(NS(=O)(=O)c3ccc(F)cc3)cc2C(=O)N([C@H](C)CO)C[C@H]1C	x	x	x	x	5.9	x
O=C1C=CC(=O)N1c1ccc(OC(F)F)cc1	x	27.7	91.3*	-14.4	14.8	103.2*
CC(NC(=O)c1ccc([N+](=O)[O-])o1)C12CC3CC(CC(C3)C1)C2 (stereo not given)	43.9	x	50.6	-32.1	66.5*	97.3*
O=C(C[C@H]1CC[C@@H](NC(=O)CC2CC2)[C@H](CO)O1)NCc1ccc(Cl)cc1	x	x	x	x	0.0	x
CN1c2ccccc2N(C)C1(C)c1ccccc1	x	130.6*	79.8	60.7*	91.6*	38.3
CCOc1ccc2cc(C(=O)c3ccccc3)c(=O)oc2c1	x	4.7	-50.9	-31.2	31.2	3.7
CC(=O)OCCNc1cc(Sc2nc3ccccc3[nH]2)c2nonc2c1[N+](=O)[O-]	x	1.1	97.6*	-9.3	-7.5	40.5
Cc1ccc(S(=O)(=O)N(C)C[C@H]2Oc3cc(C#Cc4ccncc4)ccc3S(=O)(=O)N([C@@H](C)CO)C[C@H]2C)cc1	x	x	x	x	103.8*	x
Cc1c(CCCl)c(Cl)n2c(nc3ccccc32)c1C#N	x	x	98.7*	-5.2	86.8*	x
COc1cccc(Nc2nnc(SCN3C(=O)c4ccccc4C3=O)s2)c1	-12.8	-3.9	-5.1	-13.3	84.0*	-7.0
COc1ccc(Nc2nc(N)c([N+](=O)[O-])c(NCCO)n2)cc1	17.5	0.8	-31.3	-22.5	7.0	-10.3
COc1ccc(C(=O)CC(Nc2ccc([N+](=O)[O-])cc2)c2ccc(OC)cc2)cc1 (stereo not given)	8.6	2.9	0.1	-0.3	x	15.9
CN1/C(=C/c2cc[n+](C)c3ccccc23)C=Cc2ccccc21	x	x	84.8	89.0*	x	x
CNC[C@@H]1Oc2ccc(NC(=O)Nc3cccc4ccccc34)cc2CC(=O)N([C@@H](C)CO)C[C@H]1C	x	x	x	x	1.2	x

From PubChem
